Numbering of substitutions follows the chain as printed.
Experiments:
Assay in all cases: PBM; 200 nM protein, PBS
Details in all cases: dsDNA, one strand shown
PAX4 [1] = biological target: T1, PAX4 (Homo sapiens, UniProt O43316 9-242, R200K)
T1 sequence: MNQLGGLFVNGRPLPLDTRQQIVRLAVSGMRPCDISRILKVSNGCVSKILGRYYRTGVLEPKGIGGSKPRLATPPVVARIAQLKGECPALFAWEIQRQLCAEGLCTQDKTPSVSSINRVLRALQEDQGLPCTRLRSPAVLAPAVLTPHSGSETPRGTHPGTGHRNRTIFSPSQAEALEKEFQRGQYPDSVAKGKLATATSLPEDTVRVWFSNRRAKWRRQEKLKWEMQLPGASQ

PAX4 [2] = biological target: T2, PAX4 (Homo sapiens, UniProt O43316 9-242)
T2 sequence: T1 sequence with K192R

HOXB6 [3] = biological target: HOXB6 (Homo sapiens, UniProt P17509 132-218, K202E)
PAX4 [4] = biological target: T3, PAX4 (Homo sapiens, UniProt O43316 9-242, R200Q)
T3 sequence: T1 sequence with K192Q

PAX4 [5] = biological target: T4, PAX4 (Homo sapiens, UniProt O43316 9-242, F177V)
T4 sequence: T1 sequence with F169V, K192R

PAX4 [6] = biological target: T5, PAX4 (Homo sapiens, UniProt O43316 9-242, F177Y)
T5 sequence: T1 sequence with F169Y, K192R

PAX4 [7] = biological target: T6, PAX4 (Homo sapiens, UniProt O43316 9-242, R227W)
T6 sequence: T1 sequence with K192R, R219W

HOXB6 [8] = biological target: HOXB6 (Homo sapiens, UniProt P17509 132-218)
ALX4 [9] = biological target: ALX4 (Homo sapiens, UniProt Q9H161 200-286)
ALX4 [10] = biological target: ALX4 (Homo sapiens, UniProt Q9H161 200-286, Q225E)
HOXA4 = HOXA4 (Homo sapiens, UniProt Q00056 201-287, R217L)
ALX3 = ALX3 (Homo sapiens, UniProt O95076 139-225, N203S)
PRRX1 [11] = biological target: PRRX1 (Homo sapiens, UniProt P54821 80-166, F113S)
PRRX1 [12] = biological target: PRRX1 (Homo sapiens, UniProt P54821 80-166)
HOXA2 [13] = biological target: HOXA2 (Homo sapiens, UniProt O43364 129-215, R185T)
HOXA2 [14] = biological target: HOXA2 (Homo sapiens, UniProt O43364 129-215, R185K)
HOXA2 [15] = biological target: HOXA2 (Homo sapiens, UniProt O43364 129-215, Y150S)
HOXA2 [16] = biological target: HOXA2 (Homo sapiens, UniProt O43364 129-215)
HOXD13 [17] = biological target: HOXD13 (Homo sapiens, UniProt P35453 263-343, T313R)
HOXD13 [18] = biological target: HOXD13 (Homo sapiens, UniProt P35453 263-343)
HOXD13 [19] = biological target: HOXD13 (Homo sapiens, UniProt P35453 263-343, T313A)
NKX2-6 [20] = biological target: T7, NKX2-6 (Homo sapiens, UniProt A6NCS4 118-204)
T7 sequence: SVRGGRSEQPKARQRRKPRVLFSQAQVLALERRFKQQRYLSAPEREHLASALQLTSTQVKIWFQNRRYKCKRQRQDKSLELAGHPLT

NKX2-6 [21] = biological target: T8, NKX2-6 (Homo sapiens, UniProt A6NCS4 118-204, F151L)
T8 sequence: T7 sequence with F34L

Sequence of ALX4 (Homo sapiens, UniProt Q9H161 200-286, Q225E) (Q9H161 200-286 Q225E): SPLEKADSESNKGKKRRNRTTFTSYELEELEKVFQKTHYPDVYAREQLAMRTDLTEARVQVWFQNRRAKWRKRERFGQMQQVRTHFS
Sequence of HOXA2 (Homo sapiens, UniProt O43364 129-215, R185K) (O43364 129-215 R185K): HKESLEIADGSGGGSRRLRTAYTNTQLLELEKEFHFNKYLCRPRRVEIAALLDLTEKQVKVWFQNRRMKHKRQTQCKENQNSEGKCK
Sequence of HOXA2 (Homo sapiens, UniProt O43364 129-215) (O43364 129-215): as the sequence (O43364 129-215 R185K) above, with K57R counted along it
Sequence of HOXA2 (Homo sapiens, UniProt O43364 129-215, Y150S) (O43364 129-215 Y150S): as the sequence (O43364 129-215 R185K) above, with Y22S, K57R counted along it
Sequence of HOXA2 (Homo sapiens, UniProt O43364 129-215, R185T) (O43364 129-215 R185T): as the sequence (O43364 129-215 R185K) above, with K57T counted along it
Sequence of ALX4 (Homo sapiens, UniProt Q9H161 200-286) (Q9H161 200-286): as the sequence (Q9H161 200-286 Q225E) above, with E26Q counted along it
Sequence of HOXA4 (Q00056 201-287 R217L): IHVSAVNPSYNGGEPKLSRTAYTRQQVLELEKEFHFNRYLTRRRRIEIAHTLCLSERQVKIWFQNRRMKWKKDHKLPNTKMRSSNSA
Sequence of HOXD13 (Homo sapiens, UniProt P35453 263-343, T313A) (P35453 263-343 T313A): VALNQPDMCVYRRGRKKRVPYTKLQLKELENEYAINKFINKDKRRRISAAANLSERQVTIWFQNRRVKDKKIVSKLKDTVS
Sequence of PRRX1 (Homo sapiens, UniProt P54821 80-166, F113S) (P54821 80-166 F113S): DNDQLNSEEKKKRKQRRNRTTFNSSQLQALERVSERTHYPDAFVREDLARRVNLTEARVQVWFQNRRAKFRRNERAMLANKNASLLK
Sequence of HOXD13 (Homo sapiens, UniProt P35453 263-343, T313R) (P35453 263-343 T313R): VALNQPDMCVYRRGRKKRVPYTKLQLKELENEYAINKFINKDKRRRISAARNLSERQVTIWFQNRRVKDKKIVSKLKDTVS
Sequence of HOXB6 (Homo sapiens, UniProt P17509 132-218) (P17509 132-218): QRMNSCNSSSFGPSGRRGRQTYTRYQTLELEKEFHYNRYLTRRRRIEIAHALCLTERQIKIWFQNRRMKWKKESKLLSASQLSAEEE
Sequence of ALX3 (O95076 139-225 N203S): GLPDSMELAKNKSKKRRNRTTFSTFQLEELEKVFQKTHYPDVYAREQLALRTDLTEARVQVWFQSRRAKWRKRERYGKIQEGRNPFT
Sequence of HOXB6 (Homo sapiens, UniProt P17509 132-218, K202E) (P17509 132-218 K202E): as the sequence (P17509 132-218) above, with K71E counted along it
Sequence of PRRX1 (Homo sapiens, UniProt P54821 80-166) (P54821 80-166): as the sequence (P54821 80-166 F113S) above, with S34F counted along it
Sequence of HOXD13 (Homo sapiens, UniProt P35453 263-343) (P35453 263-343): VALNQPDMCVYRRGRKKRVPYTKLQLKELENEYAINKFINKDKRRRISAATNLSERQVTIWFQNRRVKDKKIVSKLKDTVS

Sequence: AGTCCGGC
- binding signal (PAX4 [1]): 9.22 upbm affinity estimate (log intensity, higher = more binding, comparable within an allelic series)
- binding signal (PAX4 [2]): 9.22 upbm affinity estimate (log intensity, higher = more binding, comparable within an allelic series)
- binding signal (HOXB6 [3]): 8.99 upbm affinity estimate (log intensity, higher = more binding, comparable within an allelic series)
- binding signal (PAX4 [4]): 9.29 upbm affinity estimate (log intensity, higher = more binding, comparable within an allelic series)
- binding signal (PAX4 [5]): 9.3 upbm affinity estimate (log intensity, higher = more binding, comparable within an allelic series)
- binding signal (PAX4 [6]): 9.32 upbm affinity estimate (log intensity, higher = more binding, comparable within an allelic series)
- binding signal (PAX4 [7]): 9.3 upbm affinity estimate (log intensity, higher = more binding, comparable within an allelic series)
- binding signal (HOXB6 [8]): 8.89 upbm affinity estimate (log intensity, higher = more binding, comparable within an allelic series)

Sequence: AAGTAATT
- binding signal (ALX4 [9]): 13 upbm affinity estimate (log intensity, higher = more binding, comparable within an allelic series)
- binding signal (ALX4 [10]): 12 upbm affinity estimate (log intensity, higher = more binding, comparable within an allelic series)
- binding signal (HOXA4): 12 upbm affinity estimate (log intensity, higher = more binding, comparable within an allelic series)
- binding signal (ALX3): 8.65 upbm affinity estimate (log intensity, higher = more binding, comparable within an allelic series)

Sequence: CTCTAGGA
- binding signal (ALX4 [9]): 8.21 upbm affinity estimate (log intensity, higher = more binding, comparable within an allelic series)
- binding signal (ALX4 [10]): 8.12 upbm affinity estimate (log intensity, higher = more binding, comparable within an allelic series)

Sequence: ATAATTTG
- binding signal (PAX4 [1]): 11.6 upbm affinity estimate (log intensity, higher = more binding, comparable within an allelic series)
- binding signal (PRRX1 [11]): 10.9 upbm affinity estimate (log intensity, higher = more binding, comparable within an allelic series)
- binding signal (PAX4 [2]): 12.1 upbm affinity estimate (log intensity, higher = more binding, comparable within an allelic series)
- binding signal (PAX4 [4]): 12 upbm affinity estimate (log intensity, higher = more binding, comparable within an allelic series)
- binding signal (PAX4 [5]): 10.5 upbm affinity estimate (log intensity, higher = more binding, comparable within an allelic series)
- binding signal (PAX4 [6]): 10.9 upbm affinity estimate (log intensity, higher = more binding, comparable within an allelic series)
- binding signal (PAX4 [7]): 11 upbm affinity estimate (log intensity, higher = more binding, comparable within an allelic series)
- binding signal (PRRX1 [12]): 13.2 upbm affinity estimate (log intensity, higher = more binding, comparable within an allelic series)

Sequence: GGCTTCCA
- binding signal (PAX4 [1]): 9.19 upbm affinity estimate (log intensity, higher = more binding, comparable within an allelic series)
- binding signal (PAX4 [2]): 9.03 upbm affinity estimate (log intensity, higher = more binding, comparable within an allelic series)
- binding signal (HOXA2 [13]): 7.05 upbm affinity estimate (log intensity, higher = more binding, comparable within an allelic series)
- binding signal (PAX4 [4]): 9.42 upbm affinity estimate (log intensity, higher = more binding, comparable within an allelic series)
- binding signal (HOXA2 [14]): 10.4 upbm affinity estimate (log intensity, higher = more binding, comparable within an allelic series)
- binding signal (PAX4 [5]): 9.33 upbm affinity estimate (log intensity, higher = more binding, comparable within an allelic series)
- binding signal (PAX4 [6]): 9.37 upbm affinity estimate (log intensity, higher = more binding, comparable within an allelic series)
- binding signal (PAX4 [7]): 9.41 upbm affinity estimate (log intensity, higher = more binding, comparable within an allelic series)
- binding signal (HOXA2 [15]): 10.5 upbm affinity estimate (log intensity, higher = more binding, comparable within an allelic series)
- binding signal (HOXA2 [16]): 7.18 upbm affinity estimate (log intensity, higher = more binding, comparable within an allelic series)

Sequence: GTGTAATA
- binding signal (PAX4 [1]): 10.9 upbm affinity estimate (log intensity, higher = more binding, comparable within an allelic series)
- binding signal (PAX4 [2]): 11.1 upbm affinity estimate (log intensity, higher = more binding, comparable within an allelic series)
- binding signal (PAX4 [4]): 10.8 upbm affinity estimate (log intensity, higher = more binding, comparable within an allelic series)
- binding signal (PAX4 [5]): 10.4 upbm affinity estimate (log intensity, higher = more binding, comparable within an allelic series)

Sequence: GCCCCACC
- binding signal (PAX4 [1]): 9.5 upbm affinity estimate (log intensity, higher = more binding, comparable within an allelic series)
- binding signal (PAX4 [2]): 9.33 upbm affinity estimate (log intensity, higher = more binding, comparable within an allelic series)
- binding signal (HOXD13 [17]): 9.66 upbm affinity estimate (log intensity, higher = more binding, comparable within an allelic series)
- binding signal (PAX4 [4]): 9.38 upbm affinity estimate (log intensity, higher = more binding, comparable within an allelic series)
- binding signal (HOXD13 [18]): 9.74 upbm affinity estimate (log intensity, higher = more binding, comparable within an allelic series)
- binding signal (PAX4 [5]): 9.19 upbm affinity estimate (log intensity, higher = more binding, comparable within an allelic series)
- binding signal (PAX4 [6]): 9.3 upbm affinity estimate (log intensity, higher = more binding, comparable within an allelic series)
- binding signal (HOXD13 [19]): 9.8 upbm affinity estimate (log intensity, higher = more binding, comparable within an allelic series)
- binding signal (PAX4 [7]): 9.4 upbm affinity estimate (log intensity, higher = more binding, comparable within an allelic series)

Sequence: TAAAGTAA
- binding signal (PAX4 [1]): 10.7 upbm affinity estimate (log intensity, higher = more binding, comparable within an allelic series)
- binding signal (PAX4 [2]): 10.9 upbm affinity estimate (log intensity, higher = more binding, comparable within an allelic series)
- binding signal (PAX4 [4]): 10.8 upbm affinity estimate (log intensity, higher = more binding, comparable within an allelic series)

Sequence: CCAGGAGC
- binding signal (PAX4 [1]): 9.4 upbm affinity estimate (log intensity, higher = more binding, comparable within an allelic series)
- binding signal (PAX4 [2]): 9.35 upbm affinity estimate (log intensity, higher = more binding, comparable within an allelic series)
- binding signal (NKX2-6 [20]): 9.22 upbm affinity estimate (log intensity, higher = more binding, comparable within an allelic series)
- binding signal (PAX4 [4]): 9.51 upbm affinity estimate (log intensity, higher = more binding, comparable within an allelic series)
- binding signal (PAX4 [5]): 9.26 upbm affinity estimate (log intensity, higher = more binding, comparable within an allelic series)
- binding signal (PAX4 [6]): 9.24 upbm affinity estimate (log intensity, higher = more binding, comparable within an allelic series)
- binding signal (NKX2-6 [21]): 9.26 upbm affinity estimate (log intensity, higher = more binding, comparable within an allelic series)
- binding signal (PAX4 [7]): 9.32 upbm affinity estimate (log intensity, higher = more binding, comparable within an allelic series)

Sequence: GAGCAGGC
- binding signal (PAX4 [1]): 9.17 upbm affinity estimate (log intensity, higher = more binding, comparable within an allelic series)
- binding signal (PAX4 [2]): 9.18 upbm affinity estimate (log intensity, higher = more binding, comparable within an allelic series)
- binding signal (HOXA2 [13]): 7.17 upbm affinity estimate (log intensity, higher = more binding, comparable within an allelic series)
- binding signal (PAX4 [4]): 9.24 upbm affinity estimate (log intensity, higher = more binding, comparable within an allelic series)
- binding signal (HOXA2 [14]): 10.1 upbm affinity estimate (log intensity, higher = more binding, comparable within an allelic series)
- binding signal (PAX4 [5]): 9.28 upbm affinity estimate (log intensity, higher = more binding, comparable within an allelic series)
- binding signal (PAX4 [6]): 9.26 upbm affinity estimate (log intensity, higher = more binding, comparable within an allelic series)
- binding signal (PAX4 [7]): 9.32 upbm affinity estimate (log intensity, higher = more binding, comparable within an allelic series)
- binding signal (HOXA2 [15]): 10.5 upbm affinity estimate (log intensity, higher = more binding, comparable within an allelic series)
- binding signal (HOXA2 [16]): 7.04 upbm affinity estimate (log intensity, higher = more binding, comparable within an allelic series)

From paper PMC11006913
